Consider 40 compounds from PubChem BioAssay (EPA / NIEHS).

Records with an inconclusive call do not appear. Active and inactive are the calls of the source. The calls were made as follows: active = hit-call score of the fitted dose curve at least 0.9, where 1 is the maximum; inconclusive = response in the unintended direction; inactive = score below 0.9.

Read-out in this test: xenobiotic metabolism (CYP1A2), CYP1A2 (gene 1544)
The test is described as follows: CLD_CYP1A2_6hr: CellzDirect (CLD) Gene Expression Assay for xenobiotic metabolism (CYP1A2) at 6 hours (AID 2283663).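 As to AC50: potency is for induction meaning a rise in mRNA above DMSO.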 As for the experimental part: CLD_6hr is a cell-based, multiplexed-readout assay that uses hepatocyte, a human liver primary cell, with measurements taken at 6 hours after chemical dosing in a 96-well plate.CLD_CYP1A2_6hr is one of 16 assay component(s) measured or calculated from the CLD_6hr assay. It is designed to make measurements of mRNA induction, a form of inducible reporter, as detected with chemiluminescence signals by Quantitative Nuclease Protection Assay (qNPA) technology.Data from the assay component CLD_CYP1A2_6hr was analyzed at the endpoint, CLD_CYP1A2_6hr, in the positive analysis fitting direction relative to DMSO as the negative control and baseline of activity. Using a type of inducible reporter, gain-of-signal activity can be used to understand changes in the reporter gene as they relate to the gene CYP1A2. Furthermore, this assay endpoint can be referred to as a primary readout. To generalize the intended target to other relatable targets, this assay endpoint is annotated to the cyp intended target family, where subfamily is xenobiotic metabolism.
Human hepatocyte cultures were treated daily for two consecutive days with fresh dosing solutions containing appropriate concentrations of the 320 ToxCast chemicals (chemical identities were blinded to CellzDirect and other ToxCast collaborators), vehicle control (0.2% DMSO), and positive control inducers as summarized in Table 1. Due to the large number of treatment groups and chemicals examined, the ToxCast chemicals were divided into two groups (spanning two independent cultures of hepatocytes from separate donor preparations (Hu778: ToxCast plates 1 and 2; Hu776: ToxCast plates 3 and 4). Each preparation of human hepatocyte cultures was treated with respective vehicle control, medium only control, set of six positive controls/reference chemicals for the five hepatic receptor pathways, and a subset of eight of the ToxCast chemicals (indoxacarb, pyrithiobac-sodium, norflurazon, cyhalofop-butyl, methomyl, thiram, acetochlor, and propiconazole). These replicate data, coupled with internal replicates designed within the blinded ToxCast chemical library, provided additional data to evaluate interindividual differences between hepatocyte preparations and their potential impact on chemical profiles.Cell morphology and integrity were evaluated using phase-contrast microscopy as an indicator of hepatocyte cell health (Tyson & Green, 1987). Cultures for each treatment group (i.e., media, vehicle [0.2% DMSO], positive control inducers [multiple concentrations], and the ToxCast chemicals [multiple concentrations]) were observed and cell morphology was assessed relative to vehicle control cultures at each harvest time point (0, 6, 24, or 48 h). […] Images were evaluated at the conclusion of the study to assess changes in cell integrity and account for the effects of chemical exposure on uncharacteristic changes in concentration-dependent gene expression profiles. The results from these determinations of apparent cytotoxicity were annotated (yes/no) alongside the corresponding qNPA data for reference.At the conclusion of each treatment period, hepatocyte cultures (96-well) were washed with 1 volume of HBSS, lysed by addition of 25 ul ArrayPlate lysis buffer (HTG, Tucson, AZ), and 70 ul/well of Denaturation Oil, denatured by incubation at 95C for 10 min, and frozen at approximately -70C until analysis by nuclease protection assay (qNPA) (Roberts et al., 2007). For qNPA analysis, cell lysates were thawed at 50C for approximately 30 min, qNPA probes were added, and samples were incubated at 95C for 10 min to begin the detection process by denaturing the target RNA, dissociating the duplexes and secondary structure hybridization. At the conclusion of the hybridization period, S1 nuclease reagent was added to each sample to digest all nonprotected nucleotides at 50C for 60-90 min. […]
Turning to `Cc1cnc(C2=NC(C)(C(C)C)C(=O)N2)c(C(=O)O)c1` (stereo not given), the call was inactive. The same measure, in the same setting: the value for `CC1(C)CON(Cc2ccccc2Cl)C1=O` was “inactive”. Turning to `Clc1cccc(C(Cl)(Cl)Cl)n1`, the outcome was inactive. In the case of `COC(=O)c1c(C(F)F)nc(C(F)(F)F)c(C2=NCCS2)c1CC(C)C`, the AC50 is 0.665 µM (active). `COC(=O)N(C(=O)N1CO[C@@]2(C(=O)OC)Cc3cc(Cl)ccc3C2=N1)c1ccc(OC(F)(F)F)cc1`: the AC50 was 0.449 µM (active). Turning to `COP(=S)(OC)SCn1nnc2ccccc2c1=O`, the AC50 is 5.35 µM (active). Still for that read-out and setting: the same measure for `CCOC(=O)C(C)OC(=O)c1cc(Oc2ccc(C(F)(F)F)cc2Cl)ccc1[N+](=O)[O-]` (stereo not given): 4.81 µM (active); for `CCN(CC)c1nc(C)cc(OP(=S)(OC)OC)n1`: 5.69 µM (active); for `CC(C)C1(C)N=C(c2ncccc2C(=O)O)NC1=O` (stereo not given): 1.89 µM (active).

As to `COP(=O)(OC)O/C(C)=C/C(=O)N(C)C`, the result was inactive. With `COc1ccc(-c2ccccc2)cc1NNC(=O)OC(C)C`, the AC50 is 0.798 µM (active). As for `CNC(=O)N(C)c1nnc(C(C)(C)C)s1`, the result was inactive. Consider `Cc1ccc(N=CN(C)C=Nc2ccc(C)cc2C)c(C)c1`, for which the result was inactive. Take `Cn1c(-c2ccccc2)cc(-c2ccccc2)[n+]1C`: the compound was called inactive. Still for that read-out and setting: the same measure for `C=CCOC(=O)C(C)(C)OC(=O)c1cc(-n2c(=O)cc(C(F)(F)F)n(C)c2=O)ccc1Cl`: “inactive”.

Regarding `Cc1cc(C)nc(Nc2ccccc2)n1`, the concentration at half-maximal activity (AC50) is 3.97 µM (active). With `COC(=O)NC(=S)Nc1ccccc1NC(=S)NC(=O)OC`, the outcome was inactive. On the same count and under the same terms, the value for `Clc1nc(Cl)nc(Nc2ccccc2Cl)n1` was “inactive”. In the case of `CC(C)N1C(=O)c2ccccc2NS1(=O)=O`, the outcome was inactive. In the case of `O=c1n(Cl)c(=O)n(Cl)c(=O)n1Cl`, the AC50 was 20 µM (active).

For the compound `COCC(C)N(C(=O)CCl)c1c(C)csc1C` (stereo not given), the outcome was inactive.

Consider `CCOc1nc(F)cc2nc(S(=O)(=O)Nc3c(Cl)cccc3Cl)nn12`, for which the call was inactive. For `CCOP(=O)(OCC)Oc1nc(Cl)c(Cl)cc1Cl`, the AC50 is 5.84 µM (active). On the same count and under the same terms, the same measure for `Cc1nc(N(C)C)nc(OC(=O)N(C)C)c1C`: 3.8 µM (active). Turning to `CCCCC(O)(Cn1cncn1)c1ccc(Cl)cc1Cl` (stereo not given), the compound was classed as inactive. For the compound `C=C(C)CN(CC)c1c([N+](=O)[O-])cc(C(F)(F)F)cc1[N+](=O)[O-]`, the compound was classed as inactive. For the compound `CNC(=O)Oc1cccc2ccccc12`, the AC50 is 6.08 µM (active). As for `CSC(=O)c1c(C(F)F)nc(C(F)(F)F)c(C(=O)SC)c1CC(C)C`, the outcome was inactive. Still for that read-out and setting: the value for `CCCCOCN(C(=O)CCl)c1c(CC)cccc1CC` was “inactive”; that for `CC(C)Oc1cccc(NC(=O)c2ccccc2C(F)(F)F)c1` was “inactive”.

`COCC(=O)N(c1c(C)cccc1C)C(C)C(=O)OC` (stereo not given): the outcome was inactive. On the same count and under the same terms, the same measure for `Nc1c(Cl)c(F)nc(OCC(=O)O)c1Cl`: “inactive”. Take `CCCN(CC)CC1COC2(CCC(C(C)(C)C)CC2)O1` (stereo not given): the compound was called inactive.

For `CS(=O)(=O)c1cc(C(F)(F)F)ccc1C(=O)c1cnoc1C1CC1`, the call was inactive. In the case of `O=C(Nc1ccccc1-c1ccc(Cl)cc1)c1cccnc1Cl`, the AC50 was 2.34 µM (active). On to `CC(C)NC(=O)N1CC(=O)N(c2cc(Cl)cc(Cl)c2)C1=O`, for which the half-maximal activity concentration (AC50) is 20 µM (active).

`CCNP(=S)(OC)O/C(C)=C/C(=O)OC(C)C` (stereo not given): the AC50 was 3.56 µM (active).

Turning to `CC1(C)C(C=C(Cl)Cl)C1C(=O)OC(C#N)c1cccc(Oc2ccccc2)c1` (stereo not given), the AC50 was 2.15 µM (active). Turning to `CCNC(=O)NC(=O)C(C#N)=NOC`, the compound was classed as inactive.

`OC(c1ccc(Cl)cc1)(c1ccc(Cl)cc1)C(Cl)(Cl)Cl`: the compound was called inactive.
